The values below come from PubChem BioAssay (EPA / NIEHS).

Each structure is given as a SMILES string. Inconclusive results are not listed. Calls of active or inactive are those of the source. How the source made its calls, unless noted: active means hit-call score of the fitted dose curve at least 0.9, where 1 is the maximum; inconclusive means response in the unintended direction; inactive means score below 0.9.

For assay [1], the target named is Estrogen-related receptor gamma (Homo sapiens) (UniProt P62508). Nature of the assay: ATG_ERRg_TRANS: Attagene TRANS-FACTORIAL HepG2 Assay for human Estrogen-Related Receptor gamma (ERRg) (AID 2282977).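 Further: hits increase reporter signal over DMSO so potencies reflect activators.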 As to conditions: HepG2 Attagene TRANS reporter, ERRg transactivation. In a few lines:
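Transfect HepG2 with multiple GAL4-UAS reporter transcription units; dose chemicals 24 h; isolate RNA, reverse-transcribe with oligo(dT), PCR-amplify, label with 6-FAM, digest with HpaI; size fragments by capillary electrophoresis. DMSO serves as negative control.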

Assay [2] deals with Bile acid receptor (Homo sapiens) (UniProt Q96RI1). Nature of the assay: ATG_FXR_TRANS: Attagene TRANS-FACTORIAL HepG2 Assay for Farnesoid X Receptor (FXR) (AID 2282979).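 Further: hits raise reporter mRNA above DMSO so AC50 marks FXR activation.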 To be noted: HepG2 Attagene TRANS FXR-GAL4 reporter transcription. In a few lines:
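Chimeric FXR-GAL4 activity in transiently transfected human HepG2 liver cells is scored as induction of reporter mRNA after 24 h of dosing. Detection uses RT-PCR with fluorescent labelling and capillary electrophoresis, with DMSO serving as baseline.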

For assay [3], the target named is Oxysterols receptor LXR-alpha (Homo sapiens) (UniProt Q13133). Nature of the assay: ATG_LXRa_TRANS: Attagene TRANS-FACTORIAL HepG2 Assay for human Liver X Receptor alpha (LXRa) (AID 2282980). To be noted: HepG2 Attagene TRANS reporter, LXRa transactivation. In a few lines:
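Transient HepG2 transfectants, 24 h dosing, RT-PCR/CE mRNA reporter quantitation; gain-of-signal vs DMSO.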

In assay [4] the target is Oxysterols receptor LXR-beta (Homo sapiens) (UniProt P55055). Nature of the assay: ATG_LXRb_TRANS: Attagene TRANS-FACTORIAL HepG2 Assay for human Liver X Receptor beta (LXRb) (AID 2282981). As to conditions: HepG2 Attagene TRANS GAL4-LXRb reporter, mRNA. In a few lines: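 Transient transfection HepG2 (multiplexed RTUs, GAL4-UAS); NR-Gal4 chimera; 24 h exposure; RNA → RT-PCR → 6-FAM primer extension → HpaI → CE; increase vs DMSO.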
Oxysterols receptor LXR-beta (Homo sapiens), sequence (P55055 whole entry, looked up, the tested form may be a part): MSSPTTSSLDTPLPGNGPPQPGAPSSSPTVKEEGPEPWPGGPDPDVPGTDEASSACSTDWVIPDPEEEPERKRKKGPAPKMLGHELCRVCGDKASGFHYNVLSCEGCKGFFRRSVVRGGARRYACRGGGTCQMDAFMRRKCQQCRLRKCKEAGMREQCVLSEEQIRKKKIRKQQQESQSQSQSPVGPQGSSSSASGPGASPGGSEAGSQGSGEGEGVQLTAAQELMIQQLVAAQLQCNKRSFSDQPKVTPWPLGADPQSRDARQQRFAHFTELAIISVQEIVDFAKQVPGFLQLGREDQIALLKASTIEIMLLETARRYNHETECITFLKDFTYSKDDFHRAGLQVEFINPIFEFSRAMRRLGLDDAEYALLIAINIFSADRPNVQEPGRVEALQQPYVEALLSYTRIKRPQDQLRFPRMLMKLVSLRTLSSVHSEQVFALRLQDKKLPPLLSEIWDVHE

Assay [5] addresses Hepatocyte nuclear factor 4-alpha (Homo sapiens) (UniProt P41235). Nature of the assay: ATG_HNF4a_TRANS: Attagene TRANS-FACTORIAL HepG2 Assay for human Hepatocyte Nuclear Factor 4 alpha (HNF4a) (AID 2282982). As to conditions: HepG2 HNF4a transactivation reporter, mRNA readout. In a few lines: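 Readout is fluorescent reporter-transcript fragments resolved by capillary electrophoresis after RT-PCR from HepG2 cells dosed for 24 h. Cells carried transfected GAL4-UAS reporter constructs measuring exogenous NR-GAL4 chimera activity; DMSO served as baseline.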

Assay [6] is described as follows: ATG_M_06_TRANS: Attagene TRANS-FACTORIAL HepG2 Assay for M06 Transcription Factor (Internal Marker) (AID 2282983). To be noted: HepG2 Attagene TRANS M06 internal marker reporter. In a few lines:
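Measured by capillary electrophoresis of fluorescently labelled RT-PCR products, this endpoint reflects reporter mRNA in HepG2 cells harbouring exogenous NR-GAL4 reporter constructs after 24 h exposure, with DMSO as baseline.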

The nature of assay [7]: ATG_M_32_TRANS: Attagene TRANS-FACTORIAL HepG2 Assay for M32 Transcription Factor (Internal Marker) (AID 2282984). As to conditions: HepG2 Attagene TRANS M32 internal marker reporter. In a few lines: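 Measures reporter mRNA induction in human HepG2 liver cells after 24 h chemical treatment. Transcripts from transiently transfected GAL4-UAS reporter units are amplified, fluorescently labelled and sized by capillary electrophoresis; gain of signal relative to DMSO.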

The target in assay [8] is Nuclear receptor subfamily 4 group A member 2 (Homo sapiens) (UniProt P43354). Nature of the assay: ATG_NURR1_TRANS: Attagene TRANS-FACTORIAL HepG2 Assay for human Nuclear Receptor Related Protein 1 (NURR1) (AID 2282985). As to conditions: HepG2 Attagene TRANS reporter, mRNA readout. In a few lines:
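Transient transfection of HepG2, human liver cells, with multiple GAL4-UAS reporter transcription units. Cells dosed 24 h, RNA isolated, reverse-transcribed, PCR-amplified, FAM-labelled, HpaI-digested, sized by capillary electrophoresis. DMSO served as negative control.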

Assay [9] concerns the target Transcriptional activator Myb (Homo sapiens) (UniProt P10242). Nature of the assay: ATG_Myb_CIS: Attagene CIS-FACTORIAL HepG2 Assay for human Myeloblastosis (Myb) Proto-Oncogene Transcription Factor (AID 2282986; active means hit-call score of the fitted dose curve at least 0.9, where 1 is the maximum; inactive means score below 0.9). As to conditions: HepG2 Attagene CIS-FACTORIAL Myb reporter transcription; actives raise or lower the signal. An outline of the steps:
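Reporter transcript levels, quantified by fluorescent RT-PCR and capillary electrophoresis, serve as the read-out. Transfected HepG2 cells carrying cis-promoter reporter units are dosed for 24 hours, and curves are fitted bidirectionally against DMSO controls.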

For assay [10], the target named is Glucocorticoid receptor (Homo sapiens) (UniProt P04150). Nature of the assay: ATG_GR_TRANS: Attagene TRANS-FACTORIAL HepG2 Assay for human Glucocorticoid Receptor (GR) (AID 2282978).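 Further: activators score as hits since higher reporter transcript over DMSO is fitted.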 To be noted: HepG2 Attagene TRANS GR reporter, mRNA transcription. An outline of the steps: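 Fluorescent capillary-electrophoresis quantitation of reporter mRNA is the readout, taken 24 h after dosing human HepG2 cells carrying transiently transfected GAL4-UAS reporter units activated by chimeric NR-GAL4 fusions; activity scored as induction over DMSO.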
Glucocorticoid receptor (Homo sapiens), sequence (P04150 whole entry, looked up, the tested form may be a part): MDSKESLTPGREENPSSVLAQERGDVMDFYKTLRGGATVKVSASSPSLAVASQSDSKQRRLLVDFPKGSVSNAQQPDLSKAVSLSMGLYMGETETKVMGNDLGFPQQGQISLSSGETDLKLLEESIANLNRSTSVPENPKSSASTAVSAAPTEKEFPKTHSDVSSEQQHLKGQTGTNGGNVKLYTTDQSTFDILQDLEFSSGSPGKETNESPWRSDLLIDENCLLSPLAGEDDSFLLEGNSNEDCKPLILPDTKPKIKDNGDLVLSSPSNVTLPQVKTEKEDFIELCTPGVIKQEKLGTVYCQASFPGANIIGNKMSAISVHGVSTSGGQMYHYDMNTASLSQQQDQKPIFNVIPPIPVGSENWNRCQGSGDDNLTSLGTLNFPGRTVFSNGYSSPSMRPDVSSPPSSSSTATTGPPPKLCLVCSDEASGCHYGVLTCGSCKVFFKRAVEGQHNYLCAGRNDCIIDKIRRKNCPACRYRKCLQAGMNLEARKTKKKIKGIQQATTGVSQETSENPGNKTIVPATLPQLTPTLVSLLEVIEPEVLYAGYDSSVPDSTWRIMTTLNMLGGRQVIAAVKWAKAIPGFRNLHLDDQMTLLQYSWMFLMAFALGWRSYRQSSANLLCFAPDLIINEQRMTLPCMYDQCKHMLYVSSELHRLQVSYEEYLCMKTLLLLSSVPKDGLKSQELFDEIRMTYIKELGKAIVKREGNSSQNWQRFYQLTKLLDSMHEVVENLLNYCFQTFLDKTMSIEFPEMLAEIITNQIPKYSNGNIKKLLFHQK

Estrogen-related receptor gamma (Homo sapiens), sequence (P62508 whole entry, looked up, the tested form may be a part): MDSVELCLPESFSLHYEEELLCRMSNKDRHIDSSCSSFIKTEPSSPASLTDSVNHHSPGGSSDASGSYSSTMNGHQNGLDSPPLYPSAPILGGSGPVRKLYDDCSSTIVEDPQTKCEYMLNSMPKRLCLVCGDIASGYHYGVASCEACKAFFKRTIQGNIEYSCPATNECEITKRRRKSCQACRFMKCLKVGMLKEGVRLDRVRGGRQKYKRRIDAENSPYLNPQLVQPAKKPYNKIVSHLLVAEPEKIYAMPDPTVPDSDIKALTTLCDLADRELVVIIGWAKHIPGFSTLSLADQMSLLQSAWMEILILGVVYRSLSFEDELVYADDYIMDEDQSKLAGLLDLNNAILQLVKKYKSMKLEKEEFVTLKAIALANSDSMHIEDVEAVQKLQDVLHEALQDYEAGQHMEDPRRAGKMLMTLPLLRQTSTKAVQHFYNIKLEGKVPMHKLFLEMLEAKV
Transcriptional activator Myb (Homo sapiens), sequence (P10242 whole entry, looked up): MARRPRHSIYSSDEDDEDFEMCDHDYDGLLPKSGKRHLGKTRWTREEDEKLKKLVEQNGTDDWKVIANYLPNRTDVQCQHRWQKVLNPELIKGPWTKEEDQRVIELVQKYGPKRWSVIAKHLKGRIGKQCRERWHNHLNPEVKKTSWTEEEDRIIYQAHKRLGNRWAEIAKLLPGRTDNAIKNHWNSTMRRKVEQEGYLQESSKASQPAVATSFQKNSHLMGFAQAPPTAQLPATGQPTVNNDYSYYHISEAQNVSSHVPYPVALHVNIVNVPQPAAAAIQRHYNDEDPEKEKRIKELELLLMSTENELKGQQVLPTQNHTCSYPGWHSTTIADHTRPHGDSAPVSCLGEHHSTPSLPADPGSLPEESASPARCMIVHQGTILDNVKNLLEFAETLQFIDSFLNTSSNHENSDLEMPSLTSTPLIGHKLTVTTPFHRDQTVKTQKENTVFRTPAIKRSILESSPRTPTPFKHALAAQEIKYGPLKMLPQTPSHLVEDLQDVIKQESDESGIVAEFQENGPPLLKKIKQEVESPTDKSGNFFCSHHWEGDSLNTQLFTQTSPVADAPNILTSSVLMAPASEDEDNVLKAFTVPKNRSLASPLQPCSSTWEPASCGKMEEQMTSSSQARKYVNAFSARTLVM
Bile acid receptor (Homo sapiens), sequence (Q96RI1 whole entry, looked up, the tested form may be a part): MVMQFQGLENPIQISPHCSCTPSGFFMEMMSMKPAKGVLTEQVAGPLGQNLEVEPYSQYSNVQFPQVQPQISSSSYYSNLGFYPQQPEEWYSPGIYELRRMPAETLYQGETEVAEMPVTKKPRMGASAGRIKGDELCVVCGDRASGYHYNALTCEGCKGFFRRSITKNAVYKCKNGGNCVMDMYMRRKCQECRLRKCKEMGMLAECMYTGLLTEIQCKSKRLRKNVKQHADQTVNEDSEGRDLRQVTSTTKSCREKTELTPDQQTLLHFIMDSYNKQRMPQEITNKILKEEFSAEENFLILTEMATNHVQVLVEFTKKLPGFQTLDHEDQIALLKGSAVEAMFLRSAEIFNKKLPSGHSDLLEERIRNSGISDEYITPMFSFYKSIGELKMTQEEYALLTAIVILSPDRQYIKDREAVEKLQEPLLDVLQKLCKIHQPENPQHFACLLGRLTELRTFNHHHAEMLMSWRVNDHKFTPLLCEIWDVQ
Hepatocyte nuclear factor 4-alpha (Homo sapiens), sequence (P41235 whole entry, looked up, the tested form may be a part): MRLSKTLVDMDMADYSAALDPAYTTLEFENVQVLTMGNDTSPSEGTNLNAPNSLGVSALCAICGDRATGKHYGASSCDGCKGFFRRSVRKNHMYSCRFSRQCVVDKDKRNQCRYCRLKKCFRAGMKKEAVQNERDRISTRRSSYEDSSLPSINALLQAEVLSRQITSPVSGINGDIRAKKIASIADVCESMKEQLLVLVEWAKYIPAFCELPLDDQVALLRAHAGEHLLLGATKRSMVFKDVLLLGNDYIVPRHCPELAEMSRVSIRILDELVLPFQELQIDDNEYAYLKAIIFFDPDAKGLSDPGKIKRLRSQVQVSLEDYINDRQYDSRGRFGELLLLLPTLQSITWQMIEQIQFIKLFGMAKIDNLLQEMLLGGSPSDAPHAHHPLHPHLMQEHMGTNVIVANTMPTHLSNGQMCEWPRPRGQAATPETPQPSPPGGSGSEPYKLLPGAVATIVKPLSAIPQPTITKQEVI
Oxysterols receptor LXR-alpha (Homo sapiens), sequence (Q13133 whole entry, looked up): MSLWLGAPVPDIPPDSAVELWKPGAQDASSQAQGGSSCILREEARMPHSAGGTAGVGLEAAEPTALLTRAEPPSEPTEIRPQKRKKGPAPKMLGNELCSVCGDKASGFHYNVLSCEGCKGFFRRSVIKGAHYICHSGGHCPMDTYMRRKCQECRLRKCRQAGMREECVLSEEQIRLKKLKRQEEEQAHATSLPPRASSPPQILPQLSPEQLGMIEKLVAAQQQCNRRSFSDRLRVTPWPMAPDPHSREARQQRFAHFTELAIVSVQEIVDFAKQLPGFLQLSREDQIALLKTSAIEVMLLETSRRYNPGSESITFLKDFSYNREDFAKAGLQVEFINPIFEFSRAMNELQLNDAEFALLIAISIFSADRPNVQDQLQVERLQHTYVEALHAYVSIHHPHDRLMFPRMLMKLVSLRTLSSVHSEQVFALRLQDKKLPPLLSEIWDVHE
Nuclear receptor subfamily 4 group A member 2 (Homo sapiens), sequence (P43354 whole entry, looked up, the tested form may be a part): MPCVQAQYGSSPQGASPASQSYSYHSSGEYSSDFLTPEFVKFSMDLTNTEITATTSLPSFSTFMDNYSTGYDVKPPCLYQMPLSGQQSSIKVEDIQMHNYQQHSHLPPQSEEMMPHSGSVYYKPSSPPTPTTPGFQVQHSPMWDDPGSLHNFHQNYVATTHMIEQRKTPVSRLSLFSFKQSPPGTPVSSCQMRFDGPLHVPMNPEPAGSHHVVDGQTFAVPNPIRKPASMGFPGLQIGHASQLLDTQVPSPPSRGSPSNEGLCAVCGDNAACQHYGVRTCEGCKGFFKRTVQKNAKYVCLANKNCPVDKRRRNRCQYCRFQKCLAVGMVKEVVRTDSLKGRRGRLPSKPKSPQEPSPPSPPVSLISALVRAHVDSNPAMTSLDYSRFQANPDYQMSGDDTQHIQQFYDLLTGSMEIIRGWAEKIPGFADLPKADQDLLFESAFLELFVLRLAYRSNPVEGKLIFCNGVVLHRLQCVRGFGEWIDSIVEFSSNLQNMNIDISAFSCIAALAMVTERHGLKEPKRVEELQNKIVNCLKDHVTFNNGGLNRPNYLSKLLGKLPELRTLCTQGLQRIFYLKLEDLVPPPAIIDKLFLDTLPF

As to `O=C(O)CCC(F)(F)C(F)(F)C(F)(F)F`, the compound was classed as inactive in assay [1], in [2], in [3], in [4], in assay [5] and in assay [6]. The compound was called inactive in assay [7], in assay [8] and in [9].

Take `OCCCC(F)(F)C(F)(F)C(F)(F)C(F)(F)C(F)(F)C(F)(F)C(F)(F)C(F)(F)F`: the result in assay [1], in assay [10], in [3], in assay [4], in assay [5] and in assay [6] was inactive. In addition, the outcome in assay [7] and in assay [9] was inactive. In [8], the AC50 is 7.38 µM (active).

Turning to `CCC(=O)OC(C)c1ccccc1` (stereo unspecified), the outcome in assay [1], in [2], in assay [4], in assay [5], in assay [6] and in assay [7] was inactive. The compound was classed as inactive in assay [8] and in assay [9].

For `CCOC(=O)C1CC(=O)C(=C(O)C2CC2)C(=O)C1` (stereo unspecified), the result in assay [1], in assay [2], in [4], in [6] and in assay [9] was inactive.

In the case of `C=C(C)CCCC`, the call in [1], in assay [10], in assay [3], in assay [7] and in [9] was inactive.

For `COCCOCCC[Si](C)(O[Si](C)(C)C)O[Si](C)(C)C`, the outcome in assay [10], in assay [2], in [3], in assay [4], in [5] and in assay [6] was inactive. Further, the compound was classed as inactive in assay [7] and in assay [8]. In addition, in assay [9], the concentration at half-maximal activity (AC50) is 19 µM (active).

With `CCCCCCCC/C=C\CCCCCCCC(=O)OCC(O)CO` (stereo unspecified), the result in assay [1], in assay [10], in assay [2], in [6], in assay [7] and in assay [8] was inactive. Besides, the call in [9] was inactive.

Consider `NC(=O)C(F)(F)C(F)(F)C(F)(F)F`, for which the compound was classed as inactive in assay [1], in assay [10], in assay [4], in [5], in assay [6] and in [8]. In [9], the call was inactive.

Turning to `CCOCN(C(=O)CS(=O)(=O)O)c1c(C)cccc1CC`, the compound was called inactive in [10], in [2], in assay [3], in assay [4], in assay [5] and in assay [6]. In addition, the call in assay [7], in assay [8] and in [9] was inactive.

On to `O=S(=O)(OCC(F)(F)F)C(F)(F)C(F)(F)C(F)(F)C(F)(F)F`, for which the compound was classed as inactive in assay [1], in [10], in assay [2], in assay [3], in [5] and in assay [6]. The result in assay [7] and in [9] was inactive. Further, the concentration at half-maximal activity (AC50) in assay [8] is 65.2 µM (active).

As for `O=C1c2ccccc2C(=O)c2c(Cl)cccc21`, the result in assay [10], in assay [2], in assay [3], in assay [4], in assay [6] and in [7] was inactive. Further, the result in [8] and in [9] was inactive.

For `C=CC(=O)OCC(F)(F)C(F)(F)C(F)(F)COC(=O)C=C`, the outcome in assay [1], in assay [10], in [2], in assay [4], in [5] and in assay [6] was inactive. The outcome in [8] and in assay [9] was inactive.

As to `Cc1ccc(O)c(-n2nc3ccccc3n2)c1`, the outcome in assay [1], in assay [10], in assay [3], in assay [4], in assay [6] and in assay [7] was inactive. For the same compound, the compound was called inactive in [9].

As to `CCCCCCCCCCCCCCCCC`, the compound was called inactive in assay [1], in assay [3], in [4], in assay [5], in assay [6] and in assay [7]. Further, the compound was classed as inactive in assay [9].

On to `CO[Si](C)(CCC(F)(F)C(F)(F)C(F)(F)C(F)(F)C(F)(F)C(F)(F)F)OC`, for which the call in assay [1], in assay [4], in [5], in assay [7] and in [9] was inactive.

On to `FC(F)(F)C(F)(F)C(F)(F)CC1CO1` (stereo unspecified), for which the call in [1], in assay [10], in assay [2], in [3], in [4] and in assay [6] was inactive. In addition, the compound was called inactive in [7], in assay [8] and in assay [9].

The term AC50 denotes the concentration giving half of the maximal activity seen.
